Results: PubChem BioAssay
A number with no mark means an inactive call. For part of these data: Measured potencies and affinities stand elsewhere. Active and inactive are the calls of the source. Unless noted, how the calls were made is not given here.

Columns and labels:
[1] = antimalarial activity against Dd2 strain (AID 2302;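 active means growth inhibition above 50% at the single 2 µM test dose, taken to imply half-maximal potency below 2 µM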;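 further: 0% = DMSO untreated growth and 100% = chloroquine plus artemisinin killed control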); settings: P. falciparum Dd2 in RBCs, LDH growth readout, 72 h; at 2 µM; active compounds read high
[2] = HepG2 cytotoxicity, primary screen, cytotoxicity control for P. falciparum antimalarial project, cell-based, ATP luminescence (AID 2303;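 active means inhibition above 50%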;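 further: 0% = DMSO wells and 100% = digitonin-killed cells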); settings: HepG2 viability, 24-48 h, at 10 µM, active compounds read high
[3] = target: L-lactate dehydrogenase (Plasmodium falciparum (isolate CDC / Honduras)) (UniProt Q27743); assay: PfLDH activity inhibition – cell lysate, 3D7 strain, counter-screen for P. falciparum growth inhibition project (AID 2304);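 further: 0% = vehicle and 100% = reference inhibitor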; settings: P. falciparum 3D7 crude extract, LDH APAD/NBT absorbance; at 2 µM; active compounds read high
[4] = inhibition of 3D7 malaria parasite growth – strain 3D7 (AID 2306);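 further: 0% = DMSO wells and 100% = chloroquine plus artemisinin control wells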; settings: P. falciparum 3D7 erythrocytic growth, LDH absorbance, 72 h; at 2 µM; active compounds read high
[5] = target: Calcium-dependent protein kinase 1 (Plasmodium falciparum (isolate 3D7)) (UniProt P62344); assay: PfCDPK1 kinase inhibitors, biochemical, TCAMS library (AID 1159585; cut-off not given, nearly all actives have IC50 up to about 0.98 µM;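 further: inhibitors leave more ATP so luminescence rises with inhibition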); settings: recombinant PfCDPK1, Kinase-Glo ATP depletion luminescence
[6] = target: Plasmodium falciparum protein kinase 6 (PK6, PF3D7_1337100) (UniProt Q8IDW1); assay: PfPK6 kinase inhibitors, biochemical, TCAMS library (AID 1159586); settings: recombinant PfPK6, Kinase-Glo ATP depletion luminescence
[7] = target: Protein kinase 7 (PK7), Plasmodium falciparum 3D7 (PF3D7_0213400) (UniProt Q7YTF7); assay: inhibition of Plasmodium PK7 catalytic activity – biochemical, TCAMS antimalarial set, Kinase-Glo luminescence (AID 1159587); settings: recombinant PfPK7, Kinase-Glo ATP depletion luminescence
[8] = target: Calcium-dependent protein kinase 4 (Plasmodium falciparum (isolate 3D7)) (UniProt Q8IBS5); assay: PfCDPK4 kinase inhibitors, biochemical, TCAMS library (AID 1159588; cut-off not given, nearly all actives have IC50 up to about 0.91 µM); settings: recombinant PfCDPK4, Kinase-Glo ATP depletion luminescence
Calcium-dependent protein kinase 4 (Plasmodium falciparum (isolate 3D7)), sequence (Q8IBS5 whole entry, looked up): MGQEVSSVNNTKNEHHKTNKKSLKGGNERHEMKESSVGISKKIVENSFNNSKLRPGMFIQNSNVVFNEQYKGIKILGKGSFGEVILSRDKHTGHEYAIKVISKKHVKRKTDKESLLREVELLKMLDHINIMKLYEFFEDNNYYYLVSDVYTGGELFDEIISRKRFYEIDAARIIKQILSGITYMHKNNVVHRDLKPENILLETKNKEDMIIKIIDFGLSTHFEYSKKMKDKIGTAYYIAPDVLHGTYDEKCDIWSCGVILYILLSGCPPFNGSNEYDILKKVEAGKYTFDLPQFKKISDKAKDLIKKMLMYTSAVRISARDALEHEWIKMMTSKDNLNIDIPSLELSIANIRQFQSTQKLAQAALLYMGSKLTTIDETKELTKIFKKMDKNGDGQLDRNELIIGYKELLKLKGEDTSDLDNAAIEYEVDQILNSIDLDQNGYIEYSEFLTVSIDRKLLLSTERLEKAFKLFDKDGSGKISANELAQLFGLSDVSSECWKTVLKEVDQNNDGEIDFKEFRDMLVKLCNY

Calcium-dependent protein kinase 1 (Plasmodium falciparum (isolate 3D7)), sequence (P62344 whole entry, looked up): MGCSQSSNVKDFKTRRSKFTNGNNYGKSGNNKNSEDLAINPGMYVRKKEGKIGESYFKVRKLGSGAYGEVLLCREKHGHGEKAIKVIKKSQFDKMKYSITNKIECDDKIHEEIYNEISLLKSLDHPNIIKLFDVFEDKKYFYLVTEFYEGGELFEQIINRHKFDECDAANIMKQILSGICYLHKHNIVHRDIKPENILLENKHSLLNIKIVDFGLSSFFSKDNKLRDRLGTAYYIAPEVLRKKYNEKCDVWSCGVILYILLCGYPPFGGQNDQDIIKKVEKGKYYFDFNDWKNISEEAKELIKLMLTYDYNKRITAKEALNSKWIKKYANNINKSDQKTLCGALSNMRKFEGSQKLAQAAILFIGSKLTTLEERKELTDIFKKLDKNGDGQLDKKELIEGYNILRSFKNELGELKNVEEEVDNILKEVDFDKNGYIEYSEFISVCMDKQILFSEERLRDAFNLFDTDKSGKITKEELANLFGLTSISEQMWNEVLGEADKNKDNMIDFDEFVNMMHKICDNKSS
Plasmodium falciparum protein kinase 6 (PK6, PF3D7_1337100), sequence (Q8IDW1 1-305): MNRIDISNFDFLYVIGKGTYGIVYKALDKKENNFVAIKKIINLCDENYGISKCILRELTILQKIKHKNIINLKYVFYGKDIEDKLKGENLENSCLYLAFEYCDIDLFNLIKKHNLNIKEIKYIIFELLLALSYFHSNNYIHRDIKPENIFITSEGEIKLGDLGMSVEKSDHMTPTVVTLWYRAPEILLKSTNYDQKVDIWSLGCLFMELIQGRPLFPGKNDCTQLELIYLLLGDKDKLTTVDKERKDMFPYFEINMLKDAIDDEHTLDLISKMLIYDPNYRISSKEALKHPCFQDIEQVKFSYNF
Protein kinase 7 (PK7), Plasmodium falciparum 3D7 (PF3D7_0213400), sequence (Q7YTF7 1-343): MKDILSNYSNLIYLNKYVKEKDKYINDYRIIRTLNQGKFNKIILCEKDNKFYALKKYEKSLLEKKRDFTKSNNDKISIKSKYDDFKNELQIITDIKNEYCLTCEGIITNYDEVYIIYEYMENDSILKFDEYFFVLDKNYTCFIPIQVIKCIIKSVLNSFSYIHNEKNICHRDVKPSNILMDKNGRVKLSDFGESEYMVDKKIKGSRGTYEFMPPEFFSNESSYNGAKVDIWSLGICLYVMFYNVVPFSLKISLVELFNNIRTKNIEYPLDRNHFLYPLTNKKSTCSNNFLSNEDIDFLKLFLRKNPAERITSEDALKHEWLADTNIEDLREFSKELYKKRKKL
L-lactate dehydrogenase (Plasmodium falciparum (isolate CDC / Honduras)), sequence (Q27743 whole entry, looked up): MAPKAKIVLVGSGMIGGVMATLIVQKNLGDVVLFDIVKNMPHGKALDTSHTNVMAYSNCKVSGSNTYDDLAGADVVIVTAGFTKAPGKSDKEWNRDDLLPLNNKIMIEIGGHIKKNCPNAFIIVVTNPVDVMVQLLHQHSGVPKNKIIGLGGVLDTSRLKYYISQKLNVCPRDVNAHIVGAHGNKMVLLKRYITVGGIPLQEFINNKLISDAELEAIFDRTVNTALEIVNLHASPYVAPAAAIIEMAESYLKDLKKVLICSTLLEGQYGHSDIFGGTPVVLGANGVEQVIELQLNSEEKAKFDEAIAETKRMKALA

Structure (SMILES) | growth inhibition [1] | inhibition [2] | inhibition [3] | growth inhibition [4] | outcome [5] | outcome [6] | outcome [7] | outcome [8]
O=C(Cn1cnc2c(nnn2Cc2ccccc2F)c1=O)Nc1ccc2c(c1)OCCO2 | 1% | -6% | -2% | 86% (active) | inactive | inactive | inactive | inactive
O=C(Nc1ccc(C(=O)OC[C@@H]2CCCN3CCCC[C@H]23)cc1)c1ccc([N+](=O)[O-])cc1 | 25% | 5% | 2% | 95% (active) | inactive | inactive | inactive | inactive
Cc1cc(N[C@@H](Cc2ccccc2)C(=O)NCc2cccc(F)c2)nc(NCc2ccccc2C)n1 | 75% (active) | 6% | 0% | 100% (active) | inactive | inactive | inactive | inactive
Cc1nc(-c2cccc(C(=O)NC3CCC(CCN4CCc5ccc(-c6cccnc6)cc5CC4)CC3)c2)no1 (stereo not drawn) | 4% | 17% | -1% | 98% (active) | inactive | inactive | inactive | inactive
Cc1cccc(-c2nn(-c3ccccc3)cc2C(=O)Nc2nnc(C)o2)c1 | 63% (active) | 38% | 4% | 84% (active) | inactive | inactive | inactive | inactive
O=C(/C=C/c1ccccc1O)NCCCCCN1CCC(c2c[nH]c3ccccc23)CC1 | 1% | 7% | -5% | 95% (active) | inactive | inactive | inactive | inactive
Cc1nc(N=C(N)N)nc2cc3c(cc12)CCC3 | 58% (active) | 17% | 5% | 90% (active) | inactive | inactive | inactive | inactive
CC(C)(C)OC(=O)[C@H](CC(N)=O)NC(=O)c1ccc(-c2ccc(-c3nc4ccc(C(F)(F)F)cc4[nH]3)s2)cc1 | 88% (active) | 62% (active) | -2% | 94% (active) | inactive | inactive | inactive | inactive
c1ccc2[nH]c(-c3ccc(-c4ccc(CN5CCC(N6CCCCC6)CC5)cc4)s3)nc2c1 | 100% (active) | 26% | -5% | 99% (active) | inactive | inactive | inactive | inactive
Oc1ccc(Cl)c2c1C(c1ccccc1)=NCC2 | 43% | -9% | -4% | 95% (active) | inactive | inactive | inactive | inactive
CCC1CN2CCc3c([nH]c4ccccc34)C2CC1CC1=NCCc2c1[nH]c1ccccc21 (stereo not drawn) | 47% | 20% | -8% | 100% (active) | inactive | inactive | inactive | inactive
O=c1[nH]c2c(c(O)c1[N+](=O)[O-])CCC2 | 1% | 9% | -5% | 97% (active) | inactive | inactive | inactive | inactive
CNC(=O)CC(=O)NCCc1ccc(Cl)cc1 | 1% | -7% | 6% | 99% (active) | inactive | inactive | inactive | inactive
N#Cc1c(N)nc(SCC(=O)Nc2cc(C(F)(F)F)ccc2Cl)c(C#N)c1-c1cccs1 | 96% (active) | 23% | -4% | 90% (active) | inactive | inactive | inactive | inactive
Clc1cc(Br)ccc1-c1ccc(CNCC2CCNCC2)o1 | 39% | 100% (active) | 1% | 96% (active) | inactive | inactive | inactive | inactive
COc1cc(NC(=O)c2sc(-c3ccc(Cl)cc3)cc2NC(=O)c2cccnc2)ccc1OCCN1CCCC1 | 77% (active) | 38% | -1% | 94% (active) | inactive | inactive | inactive | inactive
O=C(Nc1ccc(I)cc1)Nc1ccc(Cn2ncc(N3CCCNCC3)c(Cl)c2=O)cc1 | 30% | 35% | 0% | 86% (active) | inactive | inactive | inactive | inactive
COc1ccc(S(=O)(=O)N(CC(=O)NN=C(C)c2cccs2)c2cc(C)cc(C)c2)cc1OC | 43% | 12% | -1% | 97% (active) | inactive | inactive | inactive | inactive
Cc1cccc2[nH]c(-c3cccc(-c4ccc(CNCc5cnn(-c6ccccc6)n5)cc4)c3)nc12 | 66% (active) | 20% | -4% | 102% (active) | inactive | inactive | inactive | inactive
O=C(NC1CC1)c1ccc(N2CCC(Cc3ccccc3)CC2)nc1 | 92% (active) | 13% | 5% | 95% (active) | inactive | inactive | inactive | inactive
COc1ccc2ncc(C)c(CCN3CCC(NCc4ccc5c(n4)NC(=O)CS5)CC3)c2c1 | 53% (active) | 14% | -4% | 100% (active) | inactive | inactive | inactive | inactive
